According to PubChem BioAssay (Tox21):
Unmarked numbers belong to inactive results. Results filed as inconclusive are left out. Entries that show only a call come without a potency. Calls of active or inactive are those of the source. Unless noted, calls come from the whole dose curve; as a rule, active = well fitted curve in the direction sought with a large enough effect in the repeat runs; inconclusive = weak or mixed curves; inactive = no such curve, though single readings can be large; an effect the other way counts as inactive or inconclusive.

What was measured:
[1] = qHTS assay to identify small molecule agonists of the progesterone receptor (PR) signaling pathway - cell viability counter screen (AID 1346799; calls by dose curve; note: nearly all actives have a fitted effect of over 45% in size)
Outline: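 Cytotoxicity measured by CellTiter-Glo luminescence (30 min, RT) in the same wells as the PR beta-lactamase agonist read. Those HEK293T cells had 16 h compound treatment at 37 C in 2% charcoal-stripped FBS medium.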

[2] = qHTS assay to identify small molecule antagonists of the TGF-beta/Smad signaling pathway - cell viability counter screen (AID 1346824); note: nearly all actives have a fitted effect of over 50% in size
Outline: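 SBE-bla HEK 293T cells were plated overnight at 37 C, then given compounds in DMSO plus TGF-beta1 (added as 0.25 ng/mL solution) for 5 hr. After the bla read, CellTiter-Glo was added to the same wells and luminescence read after 30 min at room temperature.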

[3] = qHTS assay to identify small molecule agonists of the TGF-beta/Smad signaling pathway - cell viability counter screen (AID 1346829); note: top concentration of the series differs between compounds; nearly all actives have a fitted effect of over 45% in size
Outline: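 After overnight seating at 37 C and 5% CO2, reporter cells got compounds for 5 hr and FRET substrate for 2 hr; cell viability then came from CellTiter-Glo luminescence.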

[4] = qHTS assay to identify small molecule agonists of the TGF-beta/Smad signaling pathway (AID 1346859; active = well fitted activation curve with a large enough effect in the signal ratio in the repeat runs, not every such curve was filed as active; the % refers to the signal ratio; note: series mostly up to about 77 µM)
Outline: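 Fluorescence (ex 405 nm; em 460 and 530 nm) was read 2 h after LiveBLAzer FRET substrate at RT. The preceding compound treatment of overnight-plated SBE-bla HEK293T cells lasted 5 h at 37 C.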

[5] = biological target: Thyrotropin-releasing hormone receptor (Homo sapiens) (UniProt P34981); experiment: qHTS assay to identify small molecule antagonists of the thyrotropin-releasing hormone receptor (TRHR) signaling pathway (AID 1346877; active = well fitted inhibition curve with a large enough effect in the repeat runs, not every such curve was filed as active; note: series mostly up to about 51 µM)
Outline: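 Intracellular calcium fluorescence, read kinetically every second over 3 min, reports TRH-evoked signalling in HEK293 cells carrying TRHR. Test compounds were added 5 min ahead of a 1 nM TRH challenge.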

[6] = biological target: Thyrotropin-releasing hormone receptor (Homo sapiens) (UniProt P34981); experiment: qHTS assay to identify small molecule agonists of the thyrotropin-releasing hormone receptor (TRHR) signaling pathway (AID 1346891; calls by dose curve; note: potency is the fitted concentration of half-maximal effect; for activation: series mostly up to about 58 µM)
Outline: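 Agonist-mode intracellular calcium readout: kinetic fluorescence over 3 min at 1 s intervals after compound addition to TRHR-HEK293 cells (18 h seeded, 2 h dye-loaded at 37 C). Fifteen concentrations, triplicates.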

[7] = Human pregnane X receptor (PXR) small molecule agonists, qHTS cell viability counter screen (AID 1346977); note: nearly all actives have a fitted effect of over 50% in size; note: potency is the fitted concentration of half-maximal effect
Outline: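 Same-well viability read: CellTiter-Fluor added after 23 hr compound exposure, fluorescence measured 1 hr later. Cells were PXR-Luc HepG2 seeded at 2,000/well in 5% charcoal-stripped FBS medium, rested 5 hr before dosing at 37 C.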

[8] = Caspase-3/7 induction in HepG2 cells by small molecules, qHTS assay (AID 1346978); note: nearly all actives have a fitted effect of over 15% in size
Outline: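 Wild-type HepG2 cells (2,000/well) were settled 5 h at 37 C, 5% CO2, then exposed to compounds in DMSO for 17 h. Caspase-3/7 activity was read by luminescence 30 min after adding Caspase-Glo 3/7 reagent at room temperature.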

[9] = Caspase-3/7 induction in CHO-K1 cells by small molecules, qHTS assay (AID 1346980); note: nearly all actives have a fitted effect of over 15% in size
Outline: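 Wild-type cells were seeded at 1,500 per well and settled 5 hr at 37 C, 5% CO2, then exposed to DMSO-dissolved compounds for 17 hr. Caspase-Glo 3/7 reagent was added, and luminescence was read after 30min at room temperature.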

[10] = Caspase-3/7 induction in HepG2 cells by small molecules, qHTS cell viability counter screen (AID 1346981); note: nearly all actives have a fitted effect of over 30% in size; note: potency is the fitted concentration of half-maximal effect; for activity change, negative = cytotoxicity: series mostly up to about 92 µM
Outline: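 HepG2, WT, 2,000 cells/well; 5 hr pre-incubation 37 C/5% CO2; compound pin-transferred from DMSO; 16 hr exposure; CellTiter-Fluor, 1 hr; fluorescence read.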

[11] = biological target: Nuclear receptor subfamily 1 group I member 2 (Homo sapiens) (UniProt O75469); experiment: Human pregnane X receptor (PXR) small molecule agonists, qHTS assay (AID 1346982); note: nearly all actives have a fitted effect of over 35% in size; note: potency is the fitted concentration of half-maximal effect
Outline: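 Luciferase signal from ONE-Glo (30 min, room temperature) measured activation of hPXR-driven CYP3A4 reporter expression in PXR-Luc HepG2 cells treated with compounds for 24 hr at 37 C.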

[12] = biological target: Cytochrome P450 2D6 (Homo sapiens) (UniProt P10635); experiment: Cytochrome P450 Family 2 Subfamily D Member 6 (CYP2D6) small molecule antagonists: luciferase reporter qHTS assay (AID 1671196); note: nearly all actives have a fitted effect of over 50% in size; note: potency is the fitted concentration of half-maximal effect; for activity change, negative = inhibition: series mostly up to about 120 µM
Outline: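 Read-out is luminescence from luciferin formed by CYP2D6 turnover of a proluciferin substrate, recorded as relative luminescence units. Reactions ran 1 h at room temperature after NADPH regeneration solution was added.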

[13] = biological target: Cytochrome P450 2C9 (Homo sapiens) (UniProt P11712); experiment: Cytochrome P450 Family 2 Subfamily C Member 9 (CYP2C9) small molecule antagonists: luciferase reporter qHTS assay (AID 1671198); note: nearly all actives have a fitted effect of over 50% in size; note: potency is the fitted concentration of half-maximal effect; for activity change, negative = inhibition: series mostly up to about 120 µM
Outline: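 CYP2C9 activity was measured with a P450-Glo proluciferin substrate. Enzyme–substrate mix was held with compound for 10 min at room temperature, then NADPH regeneration solution was added for 1 h at 37C. Luciferin product was read as luminescence.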

[14] = biological target: Cytochrome P450 2C19 (Homo sapiens) (UniProt P33261); experiment: Cytochrome P450 Family 2 Subfamily C Member 19 (CYP2C19) small molecule antagonists: luciferase reporter qHTS assay (AID 1671197); note: nearly all actives have a fitted effect of over 65% in size; note: potency is the fitted concentration of half-maximal effect; for activity change, negative = inhibition: series mostly up to about 120 µM
Outline: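 Inhibition of CYP2C19 was scored from loss of luminescence in a P450-Glo proluciferin substrate assay, NADPH-started and run 1 h at 37C, with ketoconazole as positive control.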

[15] = biological target: Cytochrome P450 1A2 (Homo sapiens) (UniProt P05177); experiment: Cytochrome P450 Family 1 Subfamily A Member 2 (CYP1A2) small molecule antagonists: luciferase reporter qHTS assay (AID 1671199); note: nearly all actives have a fitted effect of over 50% in size; note: potency is the fitted concentration of half-maximal effect; for activity change, negative = inhibition: series mostly up to about 120 µM
Outline: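 P450-Glo CYP1A2, 1536-well qHTS: enzyme/proluciferin substrate + cpd (DMSO), 10 min RT; NADPH regen, 1 h RT; detection reagent, 20 min; luminescence, RLU.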

[16] = biological target: Voltage-gated inwardly rectifying potassium channel KCNH2 (Homo sapiens) (UniProt Q12809); experiment: Human Ether-a-go-go-Related Gene (hERG) channel small molecule antagonists: fluorescence cell-based qHTS assay (AID 1671200); note: nearly all actives have a fitted effect of over 50% in size; note: potency is the fitted concentration of half-maximal effect; for activity change, negative = inhibition: series mostly up to about 77 µM
Outline: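 Thallium flux as potassium surrogate: FluxOR II dye loaded 1 h at room temperature into hERG-expressing U2OS cells, then stimulus buffer added after 10 min. Kinetic 480 nm excitation/540 nm emission read, 2 min.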

[17] = Caspase-3/7 induction in CHO-K1 cells by small molecules, qHTS cell viability counter screen (AID 1346979); note: nearly all actives have a fitted effect of over 35% in size; note: potency is the fitted concentration of half-maximal effect
Outline: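 Cytotoxicity counter screen: CellTiter-Fluor added to compound-treated wild-type CHO-K1 cells at 16 h (37C, 5% CO2), fluorescence measured 1 h later; same wells as caspase-3/7 measurement.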

Thyrotropin-releasing hormone receptor (Homo sapiens), sequence (P34981 whole entry, looked up): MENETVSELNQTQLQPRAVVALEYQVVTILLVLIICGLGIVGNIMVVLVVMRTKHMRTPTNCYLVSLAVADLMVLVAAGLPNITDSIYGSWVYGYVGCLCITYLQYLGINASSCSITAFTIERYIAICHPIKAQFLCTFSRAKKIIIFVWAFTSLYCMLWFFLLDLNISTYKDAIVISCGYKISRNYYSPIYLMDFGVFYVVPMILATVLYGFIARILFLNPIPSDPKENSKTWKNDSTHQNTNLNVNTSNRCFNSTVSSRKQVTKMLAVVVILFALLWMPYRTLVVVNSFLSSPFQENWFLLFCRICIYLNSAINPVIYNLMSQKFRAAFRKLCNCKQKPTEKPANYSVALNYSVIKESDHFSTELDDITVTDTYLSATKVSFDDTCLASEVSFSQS
Cytochrome P450 2C9 (Homo sapiens), sequence (P11712 whole entry, looked up): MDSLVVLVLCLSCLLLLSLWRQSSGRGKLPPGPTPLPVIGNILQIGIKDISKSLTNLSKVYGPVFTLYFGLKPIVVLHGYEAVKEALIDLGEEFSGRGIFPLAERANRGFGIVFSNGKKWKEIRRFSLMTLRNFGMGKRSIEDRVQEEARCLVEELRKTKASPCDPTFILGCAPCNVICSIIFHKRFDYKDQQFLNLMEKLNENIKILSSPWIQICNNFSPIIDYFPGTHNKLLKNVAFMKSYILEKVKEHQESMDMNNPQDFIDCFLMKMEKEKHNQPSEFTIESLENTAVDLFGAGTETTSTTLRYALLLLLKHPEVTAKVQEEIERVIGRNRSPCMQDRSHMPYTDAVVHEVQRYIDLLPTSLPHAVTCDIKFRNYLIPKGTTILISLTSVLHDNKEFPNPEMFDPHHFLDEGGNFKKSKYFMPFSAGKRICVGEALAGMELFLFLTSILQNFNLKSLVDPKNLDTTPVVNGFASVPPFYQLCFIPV
Cytochrome P450 2D6 (Homo sapiens), sequence (P10635 whole entry, looked up): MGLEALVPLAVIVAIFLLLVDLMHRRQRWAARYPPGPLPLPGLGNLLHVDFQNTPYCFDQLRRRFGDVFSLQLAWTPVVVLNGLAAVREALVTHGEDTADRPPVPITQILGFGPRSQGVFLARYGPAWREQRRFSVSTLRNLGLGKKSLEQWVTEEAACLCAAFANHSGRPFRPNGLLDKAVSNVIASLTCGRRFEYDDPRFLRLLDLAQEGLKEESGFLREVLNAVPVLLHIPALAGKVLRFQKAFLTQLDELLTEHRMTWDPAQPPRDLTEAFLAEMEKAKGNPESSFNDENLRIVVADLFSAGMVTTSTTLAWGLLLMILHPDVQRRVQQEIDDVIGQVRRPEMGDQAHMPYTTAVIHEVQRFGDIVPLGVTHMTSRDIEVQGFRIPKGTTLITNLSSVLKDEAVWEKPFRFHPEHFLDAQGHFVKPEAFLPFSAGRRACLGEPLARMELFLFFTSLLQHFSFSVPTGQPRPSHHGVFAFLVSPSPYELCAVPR
Voltage-gated inwardly rectifying potassium channel KCNH2 (Homo sapiens), sequence (Q12809 whole entry, looked up): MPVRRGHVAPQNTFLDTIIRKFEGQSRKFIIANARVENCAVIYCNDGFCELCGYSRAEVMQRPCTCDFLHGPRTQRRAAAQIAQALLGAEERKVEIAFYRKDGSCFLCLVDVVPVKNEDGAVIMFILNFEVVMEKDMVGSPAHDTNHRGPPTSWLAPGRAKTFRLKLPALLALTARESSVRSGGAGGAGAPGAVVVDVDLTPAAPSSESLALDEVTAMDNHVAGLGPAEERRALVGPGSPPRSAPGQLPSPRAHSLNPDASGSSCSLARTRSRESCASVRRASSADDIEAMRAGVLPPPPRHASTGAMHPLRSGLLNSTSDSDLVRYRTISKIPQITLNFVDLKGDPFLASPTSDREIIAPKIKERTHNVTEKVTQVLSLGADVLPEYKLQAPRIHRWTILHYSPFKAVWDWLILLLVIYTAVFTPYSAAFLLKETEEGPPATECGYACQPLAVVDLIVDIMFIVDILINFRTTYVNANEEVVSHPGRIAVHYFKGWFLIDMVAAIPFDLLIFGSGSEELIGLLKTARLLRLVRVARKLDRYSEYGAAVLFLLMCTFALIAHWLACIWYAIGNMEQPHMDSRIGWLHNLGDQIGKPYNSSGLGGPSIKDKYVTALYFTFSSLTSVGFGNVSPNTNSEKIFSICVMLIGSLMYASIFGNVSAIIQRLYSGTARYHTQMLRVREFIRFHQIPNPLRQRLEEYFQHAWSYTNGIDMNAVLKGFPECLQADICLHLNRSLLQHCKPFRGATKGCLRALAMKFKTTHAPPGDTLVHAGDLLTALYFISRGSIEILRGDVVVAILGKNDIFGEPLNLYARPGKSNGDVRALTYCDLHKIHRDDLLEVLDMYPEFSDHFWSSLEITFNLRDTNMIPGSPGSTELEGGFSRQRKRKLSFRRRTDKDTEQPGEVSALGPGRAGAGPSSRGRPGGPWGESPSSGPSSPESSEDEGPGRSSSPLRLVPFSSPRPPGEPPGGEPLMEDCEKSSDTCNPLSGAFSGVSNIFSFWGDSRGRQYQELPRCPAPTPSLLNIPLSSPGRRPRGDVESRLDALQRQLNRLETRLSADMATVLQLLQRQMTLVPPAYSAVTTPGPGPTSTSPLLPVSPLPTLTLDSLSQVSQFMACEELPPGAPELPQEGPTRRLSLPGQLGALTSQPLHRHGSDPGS
Nuclear receptor subfamily 1 group I member 2 (Homo sapiens), sequence (O75469 whole entry, looked up): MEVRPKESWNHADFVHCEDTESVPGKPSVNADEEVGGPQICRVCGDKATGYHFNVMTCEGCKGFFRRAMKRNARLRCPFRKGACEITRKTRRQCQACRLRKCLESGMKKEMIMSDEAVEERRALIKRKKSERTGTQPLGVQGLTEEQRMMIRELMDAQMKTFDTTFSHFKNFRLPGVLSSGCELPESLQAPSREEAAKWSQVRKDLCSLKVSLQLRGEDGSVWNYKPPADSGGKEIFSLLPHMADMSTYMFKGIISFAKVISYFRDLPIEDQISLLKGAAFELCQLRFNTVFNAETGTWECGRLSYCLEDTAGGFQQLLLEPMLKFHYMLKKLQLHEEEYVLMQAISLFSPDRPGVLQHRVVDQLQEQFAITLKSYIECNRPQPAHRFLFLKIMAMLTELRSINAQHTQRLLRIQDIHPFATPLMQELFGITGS
Cytochrome P450 1A2 (Homo sapiens), sequence (P05177 whole entry, looked up): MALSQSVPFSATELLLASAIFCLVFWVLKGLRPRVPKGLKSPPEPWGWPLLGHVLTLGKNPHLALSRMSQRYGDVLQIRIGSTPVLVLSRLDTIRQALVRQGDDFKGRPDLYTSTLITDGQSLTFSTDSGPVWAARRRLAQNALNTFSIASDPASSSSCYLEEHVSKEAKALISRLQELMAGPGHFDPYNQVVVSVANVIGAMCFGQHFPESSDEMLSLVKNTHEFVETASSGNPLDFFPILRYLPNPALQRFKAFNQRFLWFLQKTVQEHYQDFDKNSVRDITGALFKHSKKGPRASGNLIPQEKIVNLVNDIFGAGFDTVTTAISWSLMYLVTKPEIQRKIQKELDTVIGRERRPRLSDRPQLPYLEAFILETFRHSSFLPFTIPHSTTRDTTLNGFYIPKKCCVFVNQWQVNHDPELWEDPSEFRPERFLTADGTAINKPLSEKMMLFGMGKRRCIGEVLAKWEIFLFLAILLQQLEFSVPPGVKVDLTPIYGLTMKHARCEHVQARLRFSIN
Cytochrome P450 2C19 (Homo sapiens), sequence (P33261 whole entry, looked up): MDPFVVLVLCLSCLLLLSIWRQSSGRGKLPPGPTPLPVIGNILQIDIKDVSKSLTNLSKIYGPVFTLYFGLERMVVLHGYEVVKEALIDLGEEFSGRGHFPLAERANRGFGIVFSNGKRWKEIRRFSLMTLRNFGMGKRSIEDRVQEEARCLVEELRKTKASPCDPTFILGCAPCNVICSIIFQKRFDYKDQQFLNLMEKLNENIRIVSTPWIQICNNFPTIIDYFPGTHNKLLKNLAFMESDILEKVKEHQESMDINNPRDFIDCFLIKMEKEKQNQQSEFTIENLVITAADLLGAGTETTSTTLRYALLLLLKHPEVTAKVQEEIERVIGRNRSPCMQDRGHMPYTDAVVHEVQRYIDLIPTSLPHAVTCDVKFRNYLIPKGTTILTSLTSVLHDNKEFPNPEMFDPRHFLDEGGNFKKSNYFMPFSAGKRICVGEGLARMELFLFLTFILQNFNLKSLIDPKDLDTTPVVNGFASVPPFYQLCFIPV

Oc1ccc2c(c1)CCC2
Potency [1]: inactive | Potency [2]: inactive | Potency [3]: inactive | outcome [4]: inactive | Potency [5]: inactive | Potency [6]: inactive | Potency [7]: inactive | Potency [8]: inactive | Potency [9]: inactive | Potency [10]: inactive | Potency [11]: inactive | Potency [12]: inactive | Potency [13]: inactive

CCOc1nc(F)cc2nc(S(=O)(=O)Nc3c(Cl)cccc3C(=O)OC)nn12
Potency [1]: inactive | Potency [2]: inactive | Potency [3]: inactive | outcome [4]: inactive | Potency [5]: inactive | Potency [6]: inactive | Potency [7]: inactive | Potency [8]: inactive | Potency [9]: inactive | Potency [10]: inactive | Potency [11]: inactive | Potency [12]: inactive | Potency [14]: inactive | Potency [15]: inactive | Potency [16]: inactive

CCc1cccc(CC)c1
Potency [1]: inactive | Potency [2]: inactive | Potency [3]: inactive | outcome [4]: inactive | Potency [5]: inactive | Potency [6]: inactive | Potency [7]: inactive | Potency [8]: inactive | Potency [9]: inactive | Potency [10]: inactive | Potency [11]: inactive | Potency [12]: inactive | Potency [14]: inactive | Potency [13]: inactive | Potency [15]: inactive | Potency [16]: inactive

C=CC(=O)OCCOC1C2CCC1C1CC=CC12 (stereo unspecified)
activity change, negative = cytotoxicity [1]: 1.19% [at 19 µM] | viability change, negative = cytotoxic [2]: -7.56% [at 15.8 µM] | activity change, negative = cytotoxicity [3]: 7.46% [at 15.8 µM] | activation [4]: -4.69% [at 15.8 µM] | activity, negative = inhibition [5]: 0.809% [at 10.5 µM] | activation [6]: -0.0878% [at 11.8 µM] | activity change, negative = cytotoxicity [7]: 5.4% [at 19 µM] | caspase activation [8]: 2.88% [at 19 µM] | caspase-3/7 activation [9]: 0.29% [at 19 µM] | activity change, negative = cytotoxicity [10]: 6.81% [at 19 µM] | activation [11]: 5.97% [at 19 µM] | activity change, negative = inhibition [12]: -35.4% [at 23.6 µM] | Potency [14]: 19 µM (active) | activity change, negative = inhibition [15]: -16.8% [at 23.6 µM]

O=C1OCc2ccccc21
Potency [1]: inactive | Potency [2]: inactive | Potency [3]: inactive | outcome [4]: inactive | Potency [5]: inactive | Potency [6]: inactive | Potency [7]: inactive | Potency [8]: inactive | Potency [9]: inactive | Potency [10]: inactive | Potency [11]: inactive | Potency [12]: inactive | Potency [13]: inactive | Potency [15]: inactive | Potency [16]: inactive

CC(C)(C)c1ccc(OC2CCCCC2O)cc1 (stereo unspecified)
Potency [1]: inactive | Potency [2]: inactive | Potency [3]: inactive | outcome [4]: inactive | Potency [5]: inactive | Potency [7]: inactive | Potency [9]: inactive | Potency [10]: inactive | Potency [11]: 27.3 µM (active) | Potency [14]: 31.7 µM (active) | Potency [13]: 35.6 µM (active) | Potency [15]: 35.6 µM (active) | Potency [16]: inactive

CCOC(=O)[C@H](C)O
Potency [1]: inactive | Potency [2]: inactive | Potency [3]: inactive | outcome [4]: inactive | Potency [7]: inactive | Potency [8]: inactive | Potency [17]: inactive | Potency [9]: inactive | Potency [10]: inactive | Potency [11]: inactive | Potency [12]: inactive | Potency [14]: inactive | Potency [13]: inactive | Potency [15]: inactive | Potency [16]: inactive

O=[N+]([O-])c1ccc(CO)cc1
Potency [1]: inactive | Potency [2]: inactive | Potency [3]: inactive | outcome [4]: inactive | Potency [5]: inactive | Potency [6]: inactive | Potency [7]: inactive | Potency [8]: inactive | Potency [9]: inactive | Potency [10]: inactive | Potency [11]: inactive | Potency [12]: inactive | Potency [14]: inactive | Potency [13]: inactive | Potency [16]: inactive

CC(O)(c1ccc(Cl)cc1)c1ccc(Cl)cc1
Potency [1]: inactive | Potency [2]: inactive | Potency [3]: inactive | outcome [4]: inactive | Potency [6]: inactive | Potency [9]: inactive | Potency [10]: inactive | Potency [11]: 27.3 µM (active) | Potency [14]: 0.113 µM (active) | Potency [13]: 7.96 µM (active) | Potency [15]: 31.7 µM (active) | Potency [16]: 49 µM (active)

Nc1cc([N+](=O)[O-])cc(Cl)c1O
Potency [1]: inactive | Potency [2]: inactive | Potency [3]: inactive | outcome [4]: inactive | Potency [5]: inactive | Potency [6]: inactive | Potency [8]: inactive | Potency [9]: inactive | Potency [10]: 61.1 µM (active) | Potency [11]: inactive | Potency [12]: inactive | Potency [14]: 79.6 µM (active) | Potency [13]: 39.9 µM (active)

C/C(=C\c1ccc(C(=O)O)cc1)c1ccc2c(c1)C(C)(C)CCC2(C)C
Potency [1]: inactive | Potency [2]: inactive | Potency [3]: inactive | outcome [4]: inactive | Potency [6]: inactive | Potency [7]: inactive | Potency [8]: inactive | Potency [17]: inactive | Potency [9]: inactive | Potency [10]: inactive | Potency [11]: inactive | Potency [12]: inactive | Potency [13]: inactive | Potency [15]: inactive | Potency [16]: inactive

Nc1c(Br)cc([N+](=O)[O-])cc1Br
Potency [1]: inactive | Potency [2]: inactive | Potency [3]: inactive | outcome [4]: inactive | Potency [7]: inactive | Potency [8]: inactive | Potency [17]: inactive | Potency [9]: inactive | Potency [10]: inactive | Potency [12]: inactive | Potency [14]: 79.6 µM (active) | Potency [13]: inactive | Potency [15]: 1.78 µM (active)

Cc1ccc(N=Nc2c(O)ccc3ccccc23)c(C)c1
Potency [1]: inactive | Potency [2]: inactive | Potency [3]: inactive | outcome [4]: inactive | Potency [5]: inactive | Potency [6]: inactive | Potency [8]: inactive | Potency [17]: 7.5 µM (active) | Potency [9]: inactive | Potency [10]: 8.41 µM (active) | Potency [11]: 0.944 µM (active) | Potency [12]: 17.4 µM (active) | Potency [14]: 12.3 µM (active) | Potency [15]: 3.47 µM (active)

COC(=O)c1ccc([N+](=O)[O-])cc1
Potency [1]: inactive | Potency [2]: inactive | Potency [3]: inactive | outcome [4]: inactive | Potency [5]: inactive | Potency [6]: inactive | Potency [7]: inactive | Potency [8]: inactive | Potency [9]: inactive | Potency [10]: inactive | Potency [11]: inactive | Potency [12]: inactive | Potency [14]: inactive | Potency [15]: 17.8 µM (active) | Potency [16]: inactive

CC(C)=CCC[C@H](C)CC=O
Potency [1]: inactive | Potency [2]: inactive | Potency [3]: inactive | outcome [4]: inactive | Potency [7]: inactive | Potency [8]: inactive | Potency [17]: inactive | Potency [9]: inactive | Potency [10]: inactive

CCN(CC)c1ccc2c(c1)Oc1cc(N(CC)CC)ccc1C21OC(=O)c2ccccc21
Potency [1]: inactive | Potency [2]: inactive | Potency [3]: inactive | outcome [4]: inactive | Potency [5]: inactive | Potency [6]: 15.1 µM (active) | Potency [7]: 4.22 µM (active) | Potency [8]: inactive | Potency [9]: inactive | Potency [10]: 5.31 µM (active) | Potency [11]: 26.6 µM (active) | Potency [14]: 38.9 µM (active) | Potency [13]: 15.5 µM (active) | Potency [16]: inactive
